Laboratory results as given in PubChem BioAssay AID588492 (Sanford-Burnham Center for Chemical Genomics, 2011).
“And” between values parts separate entries of the source, which are not always exact repeats. Equal values may be shown once. The whole screen tested about 360,000 compounds, of which about 2,300 (0.64%) were called active. The entries come from a sample that favours actives as a whole. Values without a mark were called inactive.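 Rule for the calls: active = compounds giving at least 50% protection of heart cells from peroxide-induced death in the single-dose screen, raw or plate-pattern-corrected value; inactive = the rest.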

test: H9c2 cardiomyocyte survival under peroxide injury – uHTS, H9c2 cells, ATPLite luminescence, primary screen (AID 588492); conditions: H9c2 cardiomyocytes, 2 h, at 20 µM, hits give high values;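 note: 0% = DMSO wells with peroxide and 100% = DMSO wells without peroxide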

First: CCN(CC)CCNc1ccc(Cl)cc1[N+](=O)[O-]
Second: CCCCNc1ccc(C(=O)Nc2cccc(C)n2)cc1[N+](=O)[O-]
The protection from H2O2 cell death of the first is higher: 9.1% for the first, -6% for the second.

Compared with `COCCNc1ccc(-c2n[nH]c(=O)c3ccccc23)cc1[N+](=O)[O-]`, `Cc1ccc(C(=O)C(C)OC(=O)Cc2n[nH]c(=O)c3ccccc23)cc1C` (centres undefined) is lower in protection from H2O2 cell death: 40.1% for the first, 12.9% for the second.

Compared with `CCCC(=O)NC(Nc1ccccc1OC)C(Cl)(Cl)Cl` (centres undefined), `CC(C)CNC(=S)NNC(=O)c1ccccc1OC(F)F` is lower in protection from H2O2 cell death: 3% for the first, -3.4% for the second.

Going from `c1ccc(CCc2ccccn2)cc1` to `[O-][n+]1ccc(OCc2ccccc2)cc1`, the protection from H2O2 cell death falls from -1.9% to -5.2%.

Going from `COc1ccc(OC)c(CN2C(=O)CCC2(C)C(=O)NC2CCCCCC2)c1` (centres undefined) to `O=C(CN1C(=O)NC2(CCCCCCC2)C1=O)NCc1ccc(F)cc1`, the protection from H2O2 cell death falls from 1.4% to -8.5%.

Compared with `COc1ccc(N2CCN(Cc3ccc(Br)s3)CC2)cc1`, `COc1ccc(N2C(=O)CNC2=S)cc1` is higher in protection from H2O2 cell death: -6.8% for the first, 5.9% for the second.

Compared with `Cc1ccc(NC(=O)c2sc3nc(N)c(C#N)cc3c2N)cc1`, `CCSc1nc(-c2ccc(OC)cc2)cc(-c2ccc(OC)cc2)c1C#N` is lower in protection from H2O2 cell death: -0.8% for the first, -1% for the second.

Compared with `CCSc1nnc(SCC(=O)NNC(=O)c2ccccc2F)s1`, `CC(C)c1c(C(=O)N/N=C/c2ccccc2C(=O)O)nnn1-c1nonc1N` is higher in protection from H2O2 cell death: -2.9% for the first, 5.1% for the second.

Going from `COc1ccc(CC(N)c2csc(NC(=O)Cc3ccccc3)n2)cc1` (centres undefined) to `C/C(=N/Nc1nc(-c2ccccc2)c(CC(=O)O)s1)c1ccccc1`, the protection from H2O2 cell death falls from 10.4% to -8.5%.

First: CC(=NNC(=S)N1CCCCCC1)c1ccccn1
Second: CCOC(=O)[C@H]1CCC[C@@H](NS(=O)(=O)c2ccc(NC(C)=O)cc2)C1
The protection from H2O2 cell death of the first is lower: -14.3% for the first, 3.9% for the second.

Compared with `O=c1cc(CN2CCN(S(=O)(=O)/C=C/c3ccccc3)CC2)c2ccc(O)cc2o1`, `CCN(CC(=O)Nc1ccc2c(c1)OCO2)S(=O)(=O)c1ccccc1` is lower in protection from H2O2 cell death: 24.9% for the first, -7.6% for the second.

First: Cc1nn(C)c(C)c1S(=O)(=O)N1CCC(CO)(Cc2ccc(Cl)cc2)CC1
Second: Cc1ccc(CNS(=O)(=O)c2ccc3c(c2)N(C)CCO3)cc1
The protection from H2O2 cell death of the first is lower: -21.2% for the first, -9.1% for the second.

Going from `O=c1[nH]cnc2c1c(-c1ccccc1)cn2-c1ccc(F)cc1` to `O=C(OCc1nnc(-c2ccccc2)o1)c1cc(=O)[nH]c2ccccc12`, the protection from H2O2 cell death rises from -5.8% to 3.9%.

Compared with `CCOC(=O)C1CCN(S(=O)(=O)c2ccc3c(c2)N(C)C(=O)CC(=O)N3C)CC1`, `Cc1cc(=O)oc2c(C)c(OCC(=O)NCCc3ccc(S(N)(=O)=O)cc3)ccc12` is higher in protection from H2O2 cell death: -1.6% for the first, -0.5% for the second.

Going from `C[C@@H]1CN([C@H](C)CO)S(=O)(=O)c2ccc(C#C[C@@H](C)O)cc2O[C@@H]1CN(C)Cc1ccc(-c2ccccc2)cc1` to `Cc1cc(NC(=O)C(C)N2C(=O)c3ccccc3S2(=O)=O)no1` (centres undefined), the protection from H2O2 cell death rises from -5.2% to 6.5%.

Compared with `Cc1onc(-c2ccccc2Cl)c1C(=O)OCc1nnc(-c2ccccc2)o1`, `NC(=O)c1ccccc1N=Cc1ccc2ccccc2c1` is higher in protection from H2O2 cell death: -13.6% for the first, 0.6% for the second.

Compared with `C[C@@H]1CC[C@]2(O[C@@H](CCO)C[C@H](O)[C@H]2O)O1`, `O=C(CCCCO)c1ccc(O)c(Cl)c1` is higher in protection from H2O2 cell death: -5.8% for the first, 15.5% for the second.

Compared with `COc1ccc2oc(C(=O)N(CC(C)C)C3CCS(=O)(=O)C3)c(C)c2c1` (centres undefined), `COc1ccc(NS(=O)(=O)c2ccc(C)c(C(=O)NCC(c3cccs3)N3CCOCC3)c2)cc1` (centres undefined) is lower in protection from H2O2 cell death: 2.8% for the first, -1.3% for the second.

Going from `O=C(CCS(=O)(=O)Cc1ccccc1)Nc1ccc2c(c1)OCCO2` to `COC(=O)c1ccc(S(=O)(=O)NCc2ccccc2)n1C`, the protection from H2O2 cell death falls from 0.6% to -1.9%.

Compared with `C=CCn1c(Cn2nnc3ccccc32)nnc1SCC(=O)N/N=C/c1cc(Br)cc(OC)c1O`, `COCc1c(C(=O)N/N=C\c2cccnc2)nnn1-c1nonc1N` is lower in protection from H2O2 cell death: 9.5% for the first, -0.9% for the second.

Going from `Oc1c(Cl)cc(Cl)cc1/C=N/c1ncn[nH]1` to `COc1cc(OC)nc(N/N=C(\c2ccccc2)c2ccncc2)n1`, the protection from H2O2 cell death falls from 26.3% to -2.9%.

Going from `CN(Cc1c(F)cccc1Cl)C(=O)COC(=O)Cn1cnc2ccccc2c1=O` to `COc1cccc(C2c3[nH]c4ccccc4c3CCN2Cc2cccc(C)n2)c1` (centres undefined), the protection from H2O2 cell death rises from -4% to -1.8%.

Going from `Nc1scc(-c2ccncc2)c1Cl` to `COc1ccc(CNC(=O)c2ccc(NS(=O)(=O)c3ccc4[nH]c(=O)[nH]c4c3)cc2)cc1OC`, the protection from H2O2 cell death rises from -2.7% to 0.1%.

Work on `CCN(CC)Cc1nc2sc(C)c(C)c2c(=O)[nH]1` yielded a protection from H2O2 cell death of 12.4%.

In the case of `CN(C)CCNc1ccc(-c2n[nH]c(=O)c3ccccc23)cc1[N+](=O)[O-]`, the protection from H2O2 cell death is reported as 61.1% (active).
For `O=c1[nH]nc(Cc2ccccn2)c2ccccc12`, the protection from H2O2 cell death was 84.4% (active).
With `CCOc1cc(-c2cc(-c3ccc(NC(C)=O)cc3)nc(N)c2C#N)ccc1O` the protection from H2O2 cell death was 65.8% (active).
With `COc1ccc(CC(=O)N/N=C(\C)c2ccccn2)cc1` the protection from H2O2 cell death was 89.5% (active).
In the case of `COc1ccc(-n2cc(-c3ccccc3)c3c(=S)nc[nH]c32)cc1`, the protection from H2O2 cell death is reported as 72.3% (active).
For `CCCc1nc2ccccc2c(C(=O)OCc2nnc(-c3cc(OC)c(OC)c(OC)c3)o2)c1CC`, the protection from H2O2 cell death was 64.8% (active).
With `O=C(CN(c1ccc2c(c1)OCCO2)S(=O)(=O)c1ccccc1)Nc1ccc2c(c1)OCO2` the protection from H2O2 cell death was 79.8% (active).
For `COc1cc(Br)cc(/C=N/c2ncn[nH]2)c1O`, the protection from H2O2 cell death was 88.7% (active).
In the case of `COC(=O)[C@H]1[C@H]2C[C@H]3c4[nH]c5ccccc5c4CCN3C[C@@H]2CC[C@@H]1O`, the protection from H2O2 cell death is reported as -2.1% and 1%.
With `COc1ccc(-c2ccc3[nH]c4c(c3c2)CCN2C[C@H]3[C@H](C)ON(C)[C@H]3C[C@@H]42)cc1` the protection from H2O2 cell death was 54.5% (active).
With `Nc1nonc1-n1nnc(C(=O)N/N=C/c2cc(Br)ccc2O)c1CSC1=NCCS1` the protection from H2O2 cell death was 56.9% (active).
With `c1ccc(C(=NNc2nc3ccccc3s2)c2ccccn2)cc1` the protection from H2O2 cell death was 51.5% (active).
